{"source": "PubChem BioAssay (NCI)", "note": "This is part of a sample that, as a whole, favours compounds with a hit. Of some 83,000 tested, about 20% had one in any assay.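 Values shown are percent growth following 48 h exposure of cells in 96-well plates to a single concentration of compound; below 10 was considered active.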 Values without a mark were called inactive. The source made the active and inactive calls.", "data": [{"test_system": "MDA-MB-468 breast", "assay": "NCI-60 one-dose screen, 48 h (100 = growth as untreated, 0 = no growth, -100 = all killed)", "details": "10 µM unless noted", "values": [{"compound": "O=C1Nc2cc(OC(F)(F)F)ccc2Oc2ccc(-c3ccnc(N4CCNCC4)c3)cc21", "growth": "-79.4% (active)"}, {"compound": "C#C[C@]1(O)CC[C@H]2[C@@H]3CC=C4c5sc(Nc6cc(C)cc(C)c6)nc5CC[C@]4(C)[C@H]3CC[C@@]21C", "growth": "-11.3% (active)"}, {"compound": "COC12C=C/C(=C(/C(=O)OCc3csc(SC)n3)C(=O)CCCCCCCCC3(OC)C=C/C(=C(/C(=O)OCc4cnc(SC)s4)C(=O)CCCCCCCC1)O3)O2", "note": "(stereo not drawn)", "growth": "29.5%"}, {"compound": "CC(C)=CC(=O)OCC(=O)O[C@@H]1C[C@]2(C(C)C)O[C@@]1(C)[C@@H]1CC[C@@H](C)[C@H]1[C@@H]2OC(=O)/C=C/c1ccccc1", "growth": "64.3%"}, {"compound": "O=C1Nc2ccc(Cl)cc2/C1=C/c1ccc[nH]1", "growth": "-19.6% (active)"}, {"compound": "CC(=O)NC(O)C(Cl)Cl", "note": "(stereo not drawn)", "growth": "106%"}, {"compound": "Oc1cc(/C=C/c2nc(N3CCOCC3)c3cc(Cl)c(Cl)cc3n2)cc(O)c1O", "growth": "85%"}, {"compound": "Cc1cc(C)nc(NC(N)=NCCc2ccccc2)n1", "growth": "-3.56% (active)"}, {"compound": "CC(=O)Nc1ccccc1-c1nc2ccccc2s1", "growth": "93%"}, {"compound": "Cc1cn(C(=O)/C(Cl)=C(/Cl)C(=O)O)c2ccccc12", "growth": "108%"}, {"compound": "O=C(Nc1ccc(Oc2ccc(F)cc2)c(Cl)c1)c1cnccn1", "growth": "31.8%"}, {"compound": "CC(=O)[C@@H]1CC[C@]2(C(N)=O)CC[C@]3(C)[C@H](CC[C@@H]4[C@@]5(C)CCC(=O)C(C)(C)[C@@H]5CC[C@]43C)[C@@H]12", "growth": "98.5%"}, {"compound": "C[C@@H]1CN(c2cnc(C(=O)Nc3cc(F)cc4cccnc34)cn2)C[C@H](C)N1", "growth": "3.8% (active)"}, {"compound": "O=C(Nc1cccc(C2=NCCN2)c1)c1ccc(OCCCOc2ccc(C(=O)Nc3cccc(C4=NCCN4)c3)cc2)cc1", "growth": "-24.4% (active)"}, {"compound": "Cc1cc(C(=O)Nc2sc3c(c2C(N)=O)CCC(=O)C3)ccc1OCCN1CCCCC1", "growth": "112%"}, {"compound": "C#C[C@]1(O)CC[C@H]2[C@@H]3CC=C4c5sc(-c6cccc(F)c6)nc5CC[C@]4(C)[C@H]3CC[C@@]21C", "growth": "71.1%"}, {"compound": "Cc1[nH]n(C(=O)c2ccncc2)c(=O)c1N=Nc1ccc(O)c(C(=O)O)c1", "growth": "105%"}, {"compound": "CC(=O)[C@H]1CC[C@H]2[C@@H]3CCC4=CC(=O)C=C[C@]4(C)[C@H]3CC[C@]12C", "growth": "87.5%"}, {"compound": "NC(N)=Nc1ccc(Oc2cccc(Nc3cccc(C(F)(F)F)c3)c2)cn1", "growth": "-37.1% (active)"}, {"compound": "CCOP(=O)(OCC)c1nc(-c2ccccc2)oc1NCc1cccnc1", "growth": "114%"}, {"compound": "Clc1ccc2c(NCCCn3ccnc3)c3oc4ccc(Cl)cc4c3nc2c1", "growth": "31.3%"}, {"compound": "Cc1cc(NS(=O)(=O)c2ccc(-c3cnc(C4CC4)o3)cc2)ccc1I", "growth": "3.98% (active)"}, {"compound": "COc1c(O)c(O)cc2c3c(oc12)CC(c1ccc2c(c1)OCO2)CC3=O", "note": "(stereo not drawn)", "growth": "79.9%"}]}]}
